# Screens deposited in PubChem by National Center for Advancing Translational Sciences (NCATS).
# RORgamma inh = blocks mouse ROR gamma transcriptional activity; P51450; Drosophila S2 Gal4-RORgamma UAS-luciferase reporter, 20 h; Potency, µM (titrated, usually from 53.6 µM), without a hit: at the top dose activity change, negative = inhibition, usual class: inhibitors; 310,000 tested, 5.4% active; AID 2551; further: on the % scale 0 is the no-effect control and ±100 the full control effect; nearly all actives have a fitted effect of over 60% in size
# Target sequence (P51450 whole entry, looked up, the tested form may be a part): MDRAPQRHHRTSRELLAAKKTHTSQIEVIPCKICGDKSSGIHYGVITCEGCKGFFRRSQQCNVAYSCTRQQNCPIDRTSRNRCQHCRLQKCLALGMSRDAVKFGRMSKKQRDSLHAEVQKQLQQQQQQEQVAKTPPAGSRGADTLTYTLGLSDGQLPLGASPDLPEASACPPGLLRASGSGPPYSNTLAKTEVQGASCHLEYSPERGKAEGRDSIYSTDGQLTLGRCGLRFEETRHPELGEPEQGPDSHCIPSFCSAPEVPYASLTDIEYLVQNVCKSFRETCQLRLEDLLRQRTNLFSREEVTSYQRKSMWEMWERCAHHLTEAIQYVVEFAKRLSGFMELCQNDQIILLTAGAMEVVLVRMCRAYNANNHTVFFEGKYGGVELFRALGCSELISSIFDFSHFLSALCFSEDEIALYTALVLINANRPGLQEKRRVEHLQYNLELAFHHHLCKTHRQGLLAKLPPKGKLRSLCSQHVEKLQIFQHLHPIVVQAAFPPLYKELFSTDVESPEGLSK
#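 Read-out: Photinus luciferase luminescence; inhibitors lower reporter signal. Insect Schneider cells with Gal4-ROR gamma fusion under metallothionein promoter, UAS reporter; 700 uM final copper sulfate induction, 20 hr, ambient temperature.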
# VP16 counter = Gal4-VP16 reporter inhibition counter-screen. 310,000 tested, 3.5% active. Potency, µM (highest dose often 53.6 µM), inactives show top-dose activity, negative = inhibition, actives largely listed as inhibitors. AID 2546. Drosophila S2 Gal4-VP16 UAS-luciferase, luminescence, 20 h;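 further: Gal4-VP16 expression switched on by copper sulfate through the metallothionein promoter; on the % scale 0 is the no-effect control and ±100 the full control effect; nearly all actives have a fitted effect of over 50% in size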
# MCF10A rereplic = DNA re-replication induction in MCF 10a cells; MCF 10A DNA re-replication, Hoechst nuclear intensity, 48 h; Potency, µM (top dose mostly 46.1 µM), without a hit: at the highest dose activity, positive = re-replication, hits mostly activators; 350,000 tested, 2.9% active; further: % of control where 0% means no effect; nearly all actives have a fitted effect of over 50% in size
# ELG1 DNA repair = ELG1-dependent DNA repair inhibition | HEK293T ELG1-luciferase reporter, luminescence, 16 h; DNA damage induced by 5-fluorouridine | Potency, µM (top dose mostly 46.1 µM), for the others: top-dose activity change, negative = inhibition, hits mostly inhibitors | 330,000 tested, 2.3% active | AID 504467; further: on the % scale 0 is the no-effect control and ±100 the full control effect; nearly all actives have a fitted effect of over 55% in size
#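 In this reporter screen, reduction of luminescence relative to DMSO vehicle indicated activity. Compounds and 5-fluorouridine were added together to 2,000 cells per well, incubated for 16 hr at 37 °C, then developed with ONE-Glo.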
# SW480 rerep = induces DNA re-replication in SW480 colon adenocarcinoma cells; SW480 DNA re-replication, Hoechst DNA content imaging, 48 h; Potency, µM (top dose mostly 46.1 µM), without a hit: at the highest dose re-replication activation, hits mostly activators; 340,000 tested, 1.8% active; AID 624297; further: % of control where 0% means no effect; nearly all actives have a fitted effect of over 55% in size
#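 Cells (250 per well) received 23 nL compound or DMSO by pin tool and were kept 48 hr at 37 C, 5% CO2. Nuclei were then stained with Hoechst for 40 min and scanned for DNA content.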
# Active calls of the source: *; ? = inconclusive; . = no result given. Hits are enriched below; roughly 10% of the tested compounds scored in any of these assays. The call rests on the fitted dose curve; in most records, active means well fitted curve in the direction sought with a large enough effect; inconclusive means small, poorly fitted or top-dose-only effect, or another doubt; inactive means no such curve, though single readings can be large; an effect the other way counts as inactive or inconclusive. Potency means the concentration at half of the fitted maximal effect.
SMILES,RORgamma inh,VP16 counter,MCF10A rereplic,ELG1 DNA repair,SW480 rerep
COc1ccc(S(=O)(=O)N(C)C)cc1NCC(=O)Nc1ccc(Br)cc1F,-6%,-17%,3%,?,-3%
CC(C)(C)OC(=O)N1CCC(NC(=O)c2nc[nH]c2C(=O)NC2CCN(C(=O)OC(C)(C)C)CC2)CC1,.,.,?,?,31%
Cc1ccc(C(=O)Nc2ccccc2C(=O)N2CC3(C)CC2CC(C)(C)C3)cc1 (configuration not stated),-15%,-4%,26µM*,23µM*,?
Cc1cccc(/C=C/C(=O)c2cc(Br)ccc(=O)c2O)c1,-31%,?,10µM*,?,?
O=C(Nc1nnc(C2=COCCO2)o1)c1ccc(Cc2ccccc2)cc1,0.63µM*,3.2µM*,9%,?,?
COc1ccc(OC)c(-c2cc(C(=O)Nc3c(C)nn(Cc4ccccc4C)c3C)no2)c1,?,-12%,-13%,26µM*,8%
Cc1cnc(C(=O)OCC(=O)c2ccc[nH]2)cn1,.,.,-1%,8%,1%
Fc1ccc(-c2cc3nc4c(c(N5CCOCC5)n3n2)CCCC4)cc1,3.2µM*,-11%,11%,-19%,1%
O=C(Nc1ccccc1N1CCN(C(=O)c2ccc(Cl)cc2)CC1)c1ccc2c(c1)OCO2,-1%,-4%,10%,16µM*,8%
O=C1CN(C(=O)COC(=O)CCS(=O)(=O)c2ccccc2)c2ccccc2N1,.,.,-1%,-2%,-6%
CC(=O)C(Sc1ncnc2sc3c(c12)CCCC3)C(C)=O,11µM*,16µM*,4%,?,0%
C=CCNC(=O)/C(C#N)=C/c1c(N2CC(C)OC(C)C2)nc2ccccn2c1=O (configuration not stated),12%,3%,?,-3%,16µM*
CSc1ncccc1C(=O)NNC(=O)c1ccc(NS(=O)(=O)c2cccs2)cc1,.,.,5%,13%,1%
Cc1ccc(/C=N/n2c(-c3ccco3)n[nH]c2=S)cc1,7.1µM*,?,0%,4%,-12%
CCC(NC(=O)c1cncc(Br)c1)c1ccccc1 (configuration not stated),.,.,-3%,.,-11%
CCC(=O)N/N=C(\C)CC(=O)Nc1ccc2c(c1)OCCO2,?,?,14%,?,6%
Cc1cc(/C=C2/NC(=O)NC2=O)c(C)n1-c1sc2c(c1C#N)CCCC2,11µM*,0%,?,?,0%
COc1ccccc1C(=O)Nc1nnn(C)n1,1%,2%,5%,10%,1%
O=C(CSc1nnc(NC(=O)c2c(F)cccc2F)s1)NC1CCCCC1,-2%,-15%,-1%,13%,-7%
COc1ccc(NC(=O)CN(C)C(=O)CSCc2ccc(C)cc2)cc1,.,.,-3%,7%,-3%
COc1ccc(N2CCc3c(C)nc4c(OC)cc(OC)cc4c32)c(OC)c1,-25%,-9%,26µM*,?,?
CC(=O)Oc1ccc(N2C(=O)C3C(C2=O)C(C(=O)c2ccc(Cl)cc2)N2CCCC32)cc1 (configuration not stated),-8%,14µM*,18µM*,?,4.6µM*
CCN(c1ccc(C)c(C)c1)S(=O)(=O)c1ccc2c(c1)CCN2C(=O)CCC(=O)O,-12%,-3%,21µM*,-3%,?
CCOC(=O)c1[nH]cnc1C(=O)Nc1ccc(F)cc1,?,-19%,-7%,9%,-6%
Cc1noc2ncnc(Sc3ccc(Br)cc3)c12,4µM*,11µM*,13µM*,?,14%
SMILES,RORgamma inh,VP16 counter,MCF10A rereplic,ELG1 DNA repair,SW480 rerep
O=C(Nc1nc2ccccc2n1CCOc1ccc(Cl)cc1)c1ccco1,1.4µM*,2.5µM*,6%,?,?
c1ccc(-c2nc(N3CCCCCC3)c3ccccc3n2)nc1,1.1µM*,2.5µM*,?,2.6µM*,15%
O=C(CSc1ccc2nnc(-c3ccccn3)n2n1)N1CCN(c2ccccc2)CC1,-9%,-1%,-10%,?,-5%
COc1ccccc1/C=C/C(=O)NCC(=O)N/N=C/c1ccccc1,6%,9%,-2%,-6%,-14%
CCn1c(Cc2ccccc2)nnc1SCC(=O)N1CCCCC1,5%,7%,14%,15%,-4%
O=[N+]([O-])c1ccc(Nc2nc(NCCO)nc(N3CCCC3)n2)cc1,17%,-13%,?,?,-1%
CN(C)c1oc(-c2ccccc2Cl)nc1P(=O)(c1ccccc1)c1ccccc1,-31%,0%,18µM*,?,?
